# Bioassay records: PubChem, several laboratories
# Only some compounds are listed: those with a hit (about 3.5% of all), similar ones and a draw of the others.
# Anthrax LF inh2 = blocks Bacillus anthracis lethal factor protease | P15917 | multiplex microsphere protease cleavage assay, LF | inhibition, % at 10 µM | 360,000 compounds, 0.12% hits | AID 588501; also: plate controls were buffer without enzyme for full effect and enzyme alone for no effect
# Target sequence (P15917 whole entry, looked up): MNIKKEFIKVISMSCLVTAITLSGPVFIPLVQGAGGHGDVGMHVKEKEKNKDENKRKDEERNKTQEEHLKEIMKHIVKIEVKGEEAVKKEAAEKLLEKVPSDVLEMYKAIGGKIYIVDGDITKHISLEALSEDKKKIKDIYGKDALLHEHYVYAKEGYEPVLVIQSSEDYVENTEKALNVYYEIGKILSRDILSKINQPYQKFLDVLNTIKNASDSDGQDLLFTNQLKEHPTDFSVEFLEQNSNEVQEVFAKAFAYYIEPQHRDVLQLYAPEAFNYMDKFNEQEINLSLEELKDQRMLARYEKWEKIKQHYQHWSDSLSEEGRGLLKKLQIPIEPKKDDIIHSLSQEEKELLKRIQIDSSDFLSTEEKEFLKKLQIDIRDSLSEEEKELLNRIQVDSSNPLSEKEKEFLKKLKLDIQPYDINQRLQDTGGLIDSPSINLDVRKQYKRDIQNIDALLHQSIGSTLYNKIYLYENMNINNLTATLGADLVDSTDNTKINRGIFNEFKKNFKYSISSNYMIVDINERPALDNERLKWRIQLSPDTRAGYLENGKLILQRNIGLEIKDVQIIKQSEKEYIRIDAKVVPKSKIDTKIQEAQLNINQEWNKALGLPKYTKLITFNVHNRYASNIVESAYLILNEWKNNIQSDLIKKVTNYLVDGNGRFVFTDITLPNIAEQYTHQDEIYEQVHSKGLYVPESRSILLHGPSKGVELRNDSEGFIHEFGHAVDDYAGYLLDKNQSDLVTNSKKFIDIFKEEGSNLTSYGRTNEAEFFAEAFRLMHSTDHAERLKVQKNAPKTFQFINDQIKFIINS
# BJeLR viability = BJeLR cell viability loss | BJeLR (HRASV12) viability, CellTiter-Glo ATP luminescence, 48 h | inhibition, % (test concentration not listed) | 300,000 compounds, 0.17% hits | AID 1554; in the data active = inhibition above about 50%; inconclusive = no clear call, values can overlap the other calls
# BoNT-A LC inh2 = inhibitors of Botulinum neurotoxin A light chain protease | multiplex microsphere protease substrate cleavage, flow cytometry | inhibition, % at 10 µM | 360,000 compounds, 0.17% hits; also: plate controls were buffer without enzyme for full effect and enzyme alone for no effect
# Autofluor counter = counter-screen for toxin protease inhibitors: compound fluorescence; compound autofluorescence counterscreen, microsphere flow cytometry; stronger effect = higher value; 360,000 compounds, 3.1% hits; fluorescence intensity (test concentration not listed); in the data active = fluorescence intensity above about 16000; inconclusive = no clear call, values can overlap the other calls
# BoNT F protease = BoNT F light chain protease inhibition; Multiplex microsphere protease cleavage assay, flow cytometry; inhibition, % at 10 µM; 360,000 compounds, 0.22% hits; in the data active = inhibition above about 35%, passing the limit was not always enough; inconclusive = no clear call, values can overlap the other calls; also: plate controls were buffer without enzyme for full effect and enzyme alone for no effect
# BoNT-A LC CP2 = blocks botulinum neurotoxin A light chain protease. 150 compounds, 10% hits. multiplex microsphere protease cleavage assay, flow cytometry. inhibition, % at 10 µM. shares compounds with BoNT-A LC inh2; in the data active = inhibition above about 24%
# Anthrax LF CP2 = Bacillus anthracis lethal factor protease inhibition | shares compounds with BoNT-A LC inh2 | multiplex microsphere protease cleavage assay | inhibition, % at 10 µM | 150 compounds, 7% hits; in the data active = inhibition above about 25%
# BoNTF LC inh 2 = inhibitors of botulinum neurotoxin F light chain protease | shares compounds with BoNT-A LC inh2 | inhibition, % at 10 µM | multiplex microsphere protease cleavage assay, flow cytometry | 150 compounds, 7% hits; in the data active = inhibition above about 25%
# * hit, by the source's call; ? = inconclusive; . = not tested or not shown. Rule as the data show it, unless noted: active = inhibition above about 30%; inconclusive = no clear call, values can overlap the other calls; inactive = below that.
SMILES,Anthrax LF inh2,BJeLR viability,BoNT-A LC inh2,Autofluor counter,BoNT F protease,BoNT-A LC CP2,Anthrax LF CP2,BoNTF LC inh 2
COCCNS(=O)(=O)c1ccc(F)c(OC)c1,-3,.,0,10708,-2,.,.,.
COc1ccc(C(=O)NCc2ccc3c(c2)cc(C)n3C)cc1,-37,-7,95*,1203,-82,8,9,13
O=C(COC(=O)c1ccc(O)cc1O)NC(=O)Cc1ccccc1,-1,.,-1,?,-12,.,.,.
COc1ccc(C(CNC(=O)c2cccc(S(=O)(=O)N3CCCCC3)c2)N2CCCC2)cc1 (configuration not stated),-4,.,-5,9930,9,0,-2,-2
Cc1cc(-c2n[nH]c(=S)n2-c2ccccc2C)cs1,1,-4,0,2102,-3,.,.,.
CCOC(=O)C1CCCN(C(=O)c2cc(S(=O)(=O)N3CCCCC3)ccc2C)C1 (configuration not stated),1,-7,1,4294,5,.,.,.
COc1ccc(-c2cc3c(c4c2ccn4C)C2CCC3C2)cc1 (configuration not stated),-2,.,14,3998,-22,2,3,3
CCN(C(=O)Cn1c(=O)n2nc(CCn3nc(C)cc3C)nc2c2ccccc21)c1cccc(C)c1,-2,.,0,11098,2,.,.,.
COc1ccccc1C(CNC(=O)c1ccc(C)c(S(=O)(=O)N2CCCCC2)c1)N1CCCC1 (configuration not stated),-2,.,-89,71619*,-12,-7,2,25*
COC(=O)c1cc(-c2ccc(Br)cc2)on1,9,1,5,4589,-2,.,.,.
CC(Oc1ccccc1F)c1nnc(SCC(=O)c2c(N)n(C3CC3)c(=O)[nH]c2=O)o1 (configuration not stated),98*,.,96*,5129,91*,1,0,0
CCSc1nnc(NC(=O)C(CC)(C(F)(F)F)C(F)(F)F)s1,-2,11,-1,3329,-11,.,.,.
O=C(C[n+]1ccc(C(=O)c2ccccc2)cc1)Nc1ccccc1OC(F)F,64*,.,55*,2711,32,2,2,-4
O=C(COC(=O)C1CCC1)c1c[nH]c2ccccc12,0,-3,1,6422,-4,.,.,.
CCOc1ccc(NC(=O)CC2C(=O)N(c3ccccc3)C(=S)N2Cc2ccccn2)cc1 (configuration not stated),-2,-3,-1,9610,-5,.,.,.
COC(=O)c1ccccc1-c1c2ccc(=N)cc-2oc2cc(N)ccc12,61*,.,9,34738*,62*,15,-9,-35
CN(Cc1nc(-c2ccncc2)no1)S(=O)(=O)c1ccc(Br)cc1,-1,3,0,2858,-4,.,.,.
CC1CCN(c2ccc3c(c2)S(=O)(=O)c2cccc(C(=O)NCc4ccc(F)cc4)c2C3=O)CC1,3,.,8,3007,-1,5,2,-1
CCN(CC)c1ccc2cc(S(=O)(=O)c3ccc(Cl)cc3)c(=O)oc2c1,42*,8,68*,3309,21,26*,25*,15
CCN(CC)c1ccc2cc(C(=O)c3cccs3)c(=O)oc2c1,33*,.,54*,5733,32,22,21,16
Cc1ccc(S(=O)(=O)N2CC(O)C[C@H]2C(=O)OCC(=O)N2CCN(c3ccc(F)cc3)CC2)cc1C (some centres not stated),97*,.,99*,5341,97*,2,0,5
O=C(Nc1ccccc1F)c1csc([C@@H]2C[C@H](O)[C@@H](CO)O2)n1,-6,.,0,3074,-1,.,.,.
COc1ccc(C(CNC(=O)c2cc(S(=O)(=O)N3CCCCC3)ccc2C)N2CCCC2)cc1 (configuration not stated),10,.,-4,19413*,45*,-13,3,35*
CCN(CC)c1ccc(C=Nc2cccc(S(=O)(=O)N3CCOCC3)c2)c(O)c1,46*,.,51*,3355,17,16,14,5
CCc1nc2ccc(C(=O)NCc3ccc4c(c3)OCO4)cn2c1N(CCC(C)C)CCN(C)C,-2,.,0,3057,-10,.,.,.
SMILES,Anthrax LF inh2,BJeLR viability,BoNT-A LC inh2,Autofluor counter,BoNT F protease,BoNT-A LC CP2,Anthrax LF CP2,BoNTF LC inh 2
Cc1ccc(-c2nc3cc(C)c(Br)c(C)n3c2Cc2cccc(Cl)c2)cc1,-5,.,1,4668,0,26*,-2,16
COc1ccccc1N1CCN(S(=O)(=O)CCNC(=O)c2cc(OC)c(OC)c(OC)c2)CC1,-2,-3,1,4578,-2,.,.,.
CC(C)Cc1ccc(-c2cc3nc(NCCc4ccc(S(N)(=O)=O)cc4)ccn3n2)cc1,1,.,0,4177,-11,.,.,.
Cn1ccc2c(-c3ccccc3F)cc3c(c21)C1CCC3C1 (configuration not stated),-8,.,3,5841,2,2,-3,-1
O=C(Nc1cccnc1)Nc1ccccc1Cl,-3,3,0,5339,-1,.,.,.
O=Cc1sc(N2CCOCC2)nc1-c1ccccc1,.,5,.,.,.,.,.,.
CCOC(=O)c1c(C)n(C)c2ccc(OCC(O)CN(CC)CC)cc12 (configuration not stated),3,-3,0,5998,-12,.,.,.
Nc1nnnn1/N=C/c1ccc(O)cc1,2,-10,0,9263,0,.,.,.
CCOc1ccc(CC(=O)NCc2ccc3c(c2)cc(C)n3C)cc1,-8,-4,81*,2221,-29,3,-1,5
CCOC(=O)c1c(C)c(C(=O)NCc2ccco2)c(C)n1CC,-2,4,1,2155,2,.,.,.
O=C(NCc1cc(C(F)(F)F)ccc1Cl)c1cccc2c1C(=O)c1ccc(N3CCC(Cc4ccccc4)CC3)cc1S2(=O)=O,18,.,7,5976,12,7,8,16
Cc1cc2nc(-c3ccccc3)c(Cc3cccc(Cl)c3)n2c(C)c1Br,-4,.,-1,4680,-3,16,-4,12
Cc1cc([N+](=O)[O-])cc2c1NC(=O)C2(O)N1CCCCCC1 (configuration not stated),0,-17,1,9949,5,.,.,.
CC1CCN(c2ccc3c(c2)S(=O)(=O)c2cccc(C(=O)NC4CCCCC4)c2C3=O)CC1,11,.,8,4303,6,5,6,16
Cc1nc2ccc(NC(=O)[C@@H](NC(=O)c3c(F)cccc3F)C(C)C)cc2s1,40*,.,18,8879,14,8,15,30*
O=C(c1sc2ccccc2c1Cl)N(Cc1ccccc1)C1CCS(=O)(=O)C1 (configuration not stated),.,-1,.,.,.,.,.,.
